Source: PubChem BioAssay
The list is not random: actives were taken first. Their share in the collection is about 12%.
BAZ2B block: inhibitors of human BAZ2B bromodomain | 360,000 tested, 4.4% active | Potency, µM (highest dose often 114 µM), hits mostly inhibitors | AID 504333 | AlphaScreen BAZ2B-H3K14Ac peptide displacement; also: nearly all actives have a fitted effect of over 60% in size
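Multi-concentration screen (max 110 uM) measuring displacement of acetylated histone H3 peptide from BAZ2B by AlphaScreen, using 50 nM protein, 50 nM peptide and 10 ug/mL streptavidin donor plus Ni-chelate acceptor beads.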
HP1b chromo inh: blocks HP1-beta chromodomain binding to methylated histone tails. 390,000 tested, 0.56% active. Potency, µM (titrated, usually from 114 µM), actives largely listed as inhibitors. AID 540317. P83916. AlphaScreen HP1-beta / biotin-H3K9me3 peptide binding; also: nearly all actives have a fitted effect of over 70% in size
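HP1-beta protein (50 nM final) preincubated 30 min at room temperature with biotinylated H3(1-18)K9me3 peptide (50 nM) in PBS pH 7.4, 0.01% Tween-20, then compound added for 30 min. AlphaScreen streptavidin donor/nickel chelate acceptor beads (10 ug/mL final), 30 min dark, luminescence read.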
L3MBTL1 inh: blocks human L3MBTL1; 230,000 tested, 0.66% active; AlphaScreen L3MBTL1–H3K9me1 peptide binding; Potency, µM (titrated, usually from 57.1 µM), most hits filed as inhibitors; Q9Y468; also: nearly all actives have a fitted effect of over 60% in size
Target sequence (Q9Y468 whole entry, looked up): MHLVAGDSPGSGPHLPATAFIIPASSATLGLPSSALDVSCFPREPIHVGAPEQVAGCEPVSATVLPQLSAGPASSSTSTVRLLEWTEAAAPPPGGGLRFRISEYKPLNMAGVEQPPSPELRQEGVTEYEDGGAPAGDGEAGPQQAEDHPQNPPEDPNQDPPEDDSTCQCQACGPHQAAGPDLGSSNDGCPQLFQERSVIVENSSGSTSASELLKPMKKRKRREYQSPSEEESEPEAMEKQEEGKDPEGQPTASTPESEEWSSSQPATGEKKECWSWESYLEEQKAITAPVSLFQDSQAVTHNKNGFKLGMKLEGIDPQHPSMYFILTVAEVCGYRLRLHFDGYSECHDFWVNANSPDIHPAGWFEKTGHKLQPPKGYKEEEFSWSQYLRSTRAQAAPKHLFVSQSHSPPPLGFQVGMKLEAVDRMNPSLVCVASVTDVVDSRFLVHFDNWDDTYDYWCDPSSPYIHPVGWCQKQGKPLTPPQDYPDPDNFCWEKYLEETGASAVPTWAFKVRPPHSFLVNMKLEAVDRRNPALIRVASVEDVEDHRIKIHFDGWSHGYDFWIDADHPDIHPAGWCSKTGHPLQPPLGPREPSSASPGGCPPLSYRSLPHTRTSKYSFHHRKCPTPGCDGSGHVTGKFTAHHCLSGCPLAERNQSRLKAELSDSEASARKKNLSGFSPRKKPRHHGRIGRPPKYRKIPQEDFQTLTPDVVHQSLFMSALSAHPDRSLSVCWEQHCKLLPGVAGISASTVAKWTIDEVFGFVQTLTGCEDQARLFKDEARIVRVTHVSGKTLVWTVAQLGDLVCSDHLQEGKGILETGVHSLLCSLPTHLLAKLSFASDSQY
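AlphaScreen proximity signal between nickel-chelate acceptor and streptavidin donor beads (final 10 ug/mL) reports binding of 50 nM L3MBTL1 to 75 nM biotin-H3 K9me1 peptide; complex incubated with compounds 30 min at room temperature; cefsulodin titration as control.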
Sfp inh: inhibitors of Bacillus subtilis Sfp phosphopantetheinyl transferase; Q9F4F7; Biochemical Sfp PPTase activity, qHTS; Potency, µM, usual class: inhibitors; 310,000 tested, 3.5% active; AID 1490;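 also: the enzyme is Sfp with the accession as filed and its product quenches rhodamine fluorescence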
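Step 1, compound plus 15 nM Sfp-PPTase, 15 min, room temperature. Step 2, add rhodamine-CoA (5 uM) and BHQ-2-YbbR (12.5 uM). Step 3, read 525/598 nm fluorescence at 0 and 30 min.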
G9a block: inhibitors of human histone lysine methyltransferase G9a; Q96KQ7; 350,000 tested, 8.8% active; AID 504332; Potency, µM (doses to about 102 µM), actives largely listed as inhibitors; G9a H3K9 monomethylation, AlphaScreen, 2 h; also: nearly all actives have a fitted effect of over 75% in size
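Chemiluminescent proximity detection of H3K9 monomethylation, read after 10 min bead incubation in the dark. Reaction: 20 nM G9a, 500 nM biotin-H3K9 peptide, 20 uM SAM cofactor, 2 h, room temperature, following 15 min enzyme-compound preincubation.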
JMJD2A Tudor: JMJD2A Tudor domain (human) inhibition; Potency, µM (series often up to 114 µM), actives largely listed as inhibitors; 390,000 tested, 4.4% active; AID 504339; AlphaScreen JMJD2A-Tudor / H3K4me3 peptide binding; also: nearly all actives have a fitted effect of over 50% in size
Numbers stand for hits; n = inactive; u = inconclusive; x = not tested or not shown; ! = not active in a repeat; [ ] = another dose, or the depositor's remark. Calls follow the shape of the dose curve; as a rule, active = well fitted curve in the direction sought with a large enough effect; inconclusive = small, poorly fitted or top-dose-only effect, or another doubt; inactive = no such curve, though single readings can be large; an effect the other way counts as inactive or inconclusive.

SMILES | BAZ2B block | HP1b chromo inh | L3MBTL1 inh | Sfp inh | G9a block | JMJD2A Tudor
Nc1c2c(nc3ccc(Br)cc13)N(c1ccccc1)CC2 | 40µM | 50µM | x | 18µM | u | 10µM
NC1=NC(=O)/C(=C/c2cccc(-c3ccc(S(N)(=O)=O)cc3)c2)S1 | u | n | n | n | 35µM | n
COc1ccc(-c2csc(Cc3nnc4n3CCCCC4)n2)cc1 | u | n | x | n | n[12.7 µM] | n
Cc1[nH][nH]c(=O)c1C(c1ccc(Br)cc1)c1c(C)[nH][nH]c1=O | n | n | n | n | n | n
CS(=O)(=O)N1CCC(n2c(C(F)(F)F)nc3cccnc32)CC1 | n | n | x | x | n | n
C#CCOc1c(Br)cc(C2C(C(=O)OC)=C(C)NC3=C2C(=O)c2ccccc23)cc1OCC (centres undefined) | u | u | x | x | 10µM | 11.2µM
COc1cccc2cc(C(=O)C3=C(O)C(=O)N(CCN4CCOCC4)C3c3cccs3)oc12 (centres undefined) | n | n | n | n | n | 79.4µM
COc1ccc(-c2c(C)nn3c(N4CCN(c5ccccc5)CC4)cc(C)nc23)cc1OC | n | n | x | x | n | n
COC(=O)c1cc(C)nc2c1c(=O)nc(SCc1ccccc1F)n2C1CC1 | n | n | x | x | n | n
CCOc1ccc(CNCc2c(C(=O)O)c(C)n(Cc3ccc(F)cc3Cl)c2C)cc1 | u | n | x | x | n | n
CN(Cc1ccsc1)C(=O)CCc1nnc(Cc2c[nH]c3ccccc23)o1 | n | n | n | n | n | 45µM
CC1=C(C(N)=O)C(c2ccccc2[N+](=O)[O-])n2ncnc2N1 (centres undefined) | n | u | x | 39.8µM | 28.2µM | 39.8µM
O=C(c1cc2cc(Cl)ccc2[nH]1)N1CCc2ccccc2C1 | n | n | x | n | 50µM | n
Cn1c(=O)cc2c3c(c(N4CCCCC4)ccc31)C(=O)c1ccccc1-2 | 10µM | u | u | n | 14µM | 35µM
COC(=O)c1ccc2c(=O)n(CCCCCC(=O)O)c(=S)[nH]c2c1 | n | n | n | n | 45µM | 50µM
O=C(Nc1ccccc1N1CCCC1)c1cccc(-c2cc3ccccc3oc2=O)c1 | u | n | n | n | u | u
CCOC(=O)Cn1c(S(=O)(=O)Cc2ccccc2)nc2ccccc21 | n | n | n | n | 40µM | n
O=C(Nc1ccc2[nH]c(=S)sc2c1)c1ccccc1 | n | n | n | 50µM | 5.6µM | n
Cc1c(C)n(C)c2ccc(C(=O)NCCCN3CCN(C)CC3)cc12 | n | n | x | n | u | u
O=C(O)COc1ccccc1/C=N/NC(=O)c1ccncc1 | x | x | x | 50.1µM | n[12.7 µM] | x
Cc1ccccc1NC(=O)c1ccc(F)c(S(=O)(=O)N(C)Cc2ccccc2)c1 | n | n | x | x | n | n
CC1CCCN(C2=C(NS(=O)(=O)c3ccc(Cl)cc3)C(=O)c3ccccc3C2=O)C1 (centres undefined) | 5µM | 6.3µM | n | n | 2.5µM | 8.9µM
COc1ccc(OC)c(S(=O)(=O)n2nnc3ccccc32)c1 | u | n | n | n | n | n
CCOC(=O)c1c(NC(=O)CSc2nc3cccnc3n2C)sc(C(C)=O)c1C | n | n | n | u | n[2.33 µM] | n
CCN(CC)CCN(C(=O)c1ccc2c(c1)OCCO2)c1nc2cc3c(cc2s1)OCO3 | n | n | x | n | n | u
SMILES | BAZ2B block | HP1b chromo inh | L3MBTL1 inh | Sfp inh | G9a block | JMJD2A Tudor
CCOC(=O)CNC(=O)c1ccc(-c2nn(C)c(=O)c3ccccc23)cc1 | n | n | x | x | n | n
Nc1nnc(-c2ccccc2Cl)s1 | n | n | n | u | 22µM | n
Cc1ccc(CNC(=O)CCc2nnc3n(C)c(=O)c4sccc4n23)cc1 | n | n | x | x | n | n
COc1ccc(CCNC(=O)c2c(C)oc3ncnc(N4CCOCC4)c23)c(OC)c1 | n | n | x | x | n | n
CCOC(=O)C(C(=O)OCC)C(C)(C)/C(C)=N\Nc1ccc([N+](=O)[O-])cc1[N+](=O)[O-] | 10µM | 35µM | u | n | u | 32µM
CCN1CCN(Cc2ccc(NC(=O)c3ccc(C)c(NC(=O)c4nccnc4N)c3)cc2C(F)(F)F)CC1 | n | n | x | 89.1µM | n[12.7 µM] | n
CC(C)CNC(=O)C(=O)NN=C1CCCCCC1 | n | n | n | n | n | n
Cc1cccc(Nc2ccc([N+](=O)[O-])cc2C(=O)O)c1 | 50µM | n | n | n | 1.4µM | u
Cc1cccc(Nc2nc(N)nc(CN3CCN(c4ccc(F)cc4)CC3)n2)c1 | n | n | n | n | 45µM | 56µM
COc1cc(F)c(S(=O)(=O)N2CCN(S(=O)(=O)c3cccs3)CC2)c(F)c1 | x | x | x | x | x | n
Cc1ccccc1NC(=O)CN1C(=S)NC(C)(C)CC1C (centres undefined) | n | n | n | n | 17.8µM | n
C[C@H](CN1c2ccccc2Sc2cccnc21)N(C)C | x | x | x | n | u | x
Cn1c(SCc2nnc(-c3ccccc3Br)o2)nc2sc3c(c2c1=O)CCC3 | n | n | n | 79µM | n | n
Cc1cc(N2CCOCC2)nc2ccc(NC(=S)N3CCCCC3C)cc12 (centres undefined) | x | n | x | u | 45µM | u
CCN1CCOC(=O)C1CC(=O)Nc1cc(C)ccc1OC (centres undefined) | n | n | x | x | 10µM | n
COc1cc(C(=O)OCC(=O)c2cc(C)n(CC3CCCO3)c2C)cc(OC)c1C (centres undefined) | 50µM | n | n | x | u | 45µM
CCOc1ccc(C(C)=O)cc1N1C(=O)C2C3C=CC(O3)C2C1=O (centres undefined) | u | 28µM | n | 7.9µM | u | 20µM
CN(C)S(=O)(=O)c1cccc(C(=O)C2=C3SC=C(c4ccccc4)N3CC2)c1 | n | n | n | 56µM | u | n
CCOC(=O)N1CCN(C(=O)c2ccc(CNS(=O)(=O)c3ccc(C)cc3)cc2)CC1 | n | n | n | n | n | n
O=[N+]([O-])c1ccccc1N=Nc1ccc(O)cc1O | x | u | x | x | x | 56.2µM
Cc1cc(C)c(Cn2c(C3CC(=O)N(c4ccc(F)cc4)C3)nc3ccccc32)c(C)c1 (centres undefined) | n | n | x | x | u | n
CC(=O)c1ccc(N2CCN(C(=O)c3cc4c(C)nc5ccccc5c4o3)CC2)cc1 | u | n | x | n | n | n
CCc1c(C)sc(NC(=O)/C=C/C(=O)O)c1C(N)=O | n | n | n | n | 35.5µM | n
c1ccc(N2CCN(CCCOc3ccc4c(c3)OCO4)CC2)cc1 | x | x | x | n | 20µM | x
Fc1ccc(C2=CC(c3ccc(F)cc3)n3c(nc4ccccc43)N2)cc1 (centres undefined) | n | n | x | x | 18µM | n
COc1ccc(OC)c(N=c2ssnc2Cl)c1 | 25µM | u | n | 8.9µM | 1.1µM | u
Cc1nc(-c2ccc(Cl)cc2)sc1CCNC(=O)c1cccs1 | n | n | x | x | n | n
Cc1oc(/N=C/c2ccc(O)cc2O)c(C#N)c1C | n | n | x | n | 44.7µM | n
Cc1nc(Nc2ccc(S(N)(=O)=O)cc2)sc1C(=O)Nc1ccccc1 | n | n | n | n | n | n
